Hits are enriched below; roughly 12% of the tested compounds scored in any of these assays.
USP17 inh – inhibitors of human USP17 deubiquitinase; Ubiquitin carboxyl-terminal hydrolase 17-like protein 5 (Homo sapiens), A8MUK1; purified USP17, Ub-rhodamine cleavage fluorescence, 3 h; inhibition, % at 50 µM; 6.5% of 47,000 active; AID 1645855, 2021
USP8 inh – inhibitors of human USP8 deubiquitinase | Ubiquitin carboxyl-terminal hydrolase 8 (Homo sapiens), P40818 | purified USP8, Ub-rhodamine cleavage fluorescence, 30 min | inhibition, % at 20 µM | 4.2% of 47,000 active | AID 1645853, 2021
Target sequence (P40818 whole entry, looked up): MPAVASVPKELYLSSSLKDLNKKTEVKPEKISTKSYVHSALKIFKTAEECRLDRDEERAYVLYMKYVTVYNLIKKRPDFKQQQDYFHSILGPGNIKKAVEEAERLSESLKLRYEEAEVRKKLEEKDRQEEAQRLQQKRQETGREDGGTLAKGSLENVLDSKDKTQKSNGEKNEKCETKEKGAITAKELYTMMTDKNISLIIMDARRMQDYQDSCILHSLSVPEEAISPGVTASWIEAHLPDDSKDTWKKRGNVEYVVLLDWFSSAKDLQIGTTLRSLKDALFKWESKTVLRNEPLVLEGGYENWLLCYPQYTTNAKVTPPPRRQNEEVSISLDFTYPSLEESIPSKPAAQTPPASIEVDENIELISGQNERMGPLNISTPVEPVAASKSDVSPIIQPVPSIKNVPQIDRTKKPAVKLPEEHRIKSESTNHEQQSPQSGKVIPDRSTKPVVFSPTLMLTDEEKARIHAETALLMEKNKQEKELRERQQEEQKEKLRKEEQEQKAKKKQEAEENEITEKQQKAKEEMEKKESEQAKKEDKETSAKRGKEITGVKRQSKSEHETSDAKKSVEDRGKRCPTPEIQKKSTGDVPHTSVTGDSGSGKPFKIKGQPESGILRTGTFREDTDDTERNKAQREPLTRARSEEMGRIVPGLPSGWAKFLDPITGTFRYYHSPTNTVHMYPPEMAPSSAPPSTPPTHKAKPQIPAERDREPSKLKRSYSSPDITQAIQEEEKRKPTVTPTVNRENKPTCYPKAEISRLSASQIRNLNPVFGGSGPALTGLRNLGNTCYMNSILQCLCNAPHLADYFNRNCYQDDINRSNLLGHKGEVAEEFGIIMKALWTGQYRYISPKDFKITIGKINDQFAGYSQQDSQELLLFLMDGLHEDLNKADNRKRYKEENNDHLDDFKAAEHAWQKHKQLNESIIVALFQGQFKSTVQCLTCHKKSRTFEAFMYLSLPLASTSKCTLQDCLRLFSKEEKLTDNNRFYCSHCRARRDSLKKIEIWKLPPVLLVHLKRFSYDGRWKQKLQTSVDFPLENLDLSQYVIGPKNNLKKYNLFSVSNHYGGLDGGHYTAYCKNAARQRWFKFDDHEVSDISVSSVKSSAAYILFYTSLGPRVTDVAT
USP30 block – inhibitors of human USP30 deubiquitinase; Ubiquitin carboxyl-terminal hydrolase 30 (Homo sapiens), Q70CQ3; purified USP30, Ub-rhodamine cleavage fluorescence; inhibition, % at 25 µM; 5.3% of 47,000 active; AID 1645860, 2021
* hit, by the source's call; i = inactive; . = no result given. Rule as the data show it: active = inhibition above about 30%; inactive = the rest.

SMILES	USP17 inh	USP8 inh	USP30 block
Fc1ccc(-c2cnc(N3CCOCC3)nc2)cc1	12	3	4
COc1ccc(NC(=O)Cn2cc(C(=O)c3ccc(OC)cc3)c(=O)c3cc4c(cc32)OCCO4)cc1	6	44*	10
CCOc1ccc(NC(=O)c2cc3cccnc3n(C)c2=O)cc1	-1	-1	-2
Cc1ccc2c(Nc3ccccc3)c(C(=O)N3CCOCC3)cnc2n1	7	-5	.
CCC(C(=O)Nc1ccc(C)c(Cl)c1)(C(F)(F)F)C(F)(F)F	0	0	5
O=C1C=C(O)c2c(O)cc(O)cc2C1=O	99*	82*	100*
COCCN1CCCC12CCN(C(=O)c1ccc(C)cc1)CC2	-20	-57	-24
Cc1cc2ncc3c(n2n1)CCN(c1ccc([N+](=O)[O-])cc1)C3	33*	-6	-237
COc1ccccc1OC(C)C(=O)NCc1ccc(-c2ncncc2-c2cc(C)no2)cc1 (configuration not stated)	16	3	17
COCCN1C[C@@]23CN(C(=O)c4cccnc4)C[C@@H](C[C@@H]2S1(=O)=O)O3	-15	-77	11
O=C1CC(O)C(O)c2cccc(O)c21 (configuration not stated)	90*	76*	-4
CCOc1ccccc1N(C(=O)CCCC(=O)Nc1ccccn1)C(C(=O)NC1CCCC1)c1ccc(F)cc1 (configuration not stated)	-8	-4	10
O=C(Nc1ccccc1)c1cn2c3c(cccc3c1=O)CC2	69*	17	1
Cc1ccccc1CNC(=O)C1CCN(C2=NS(=O)(=O)c3ccccc32)CC1	12	18	32*
O=C(COc1ccccc1[N+](=O)[O-])N1CCC(c2nc3ccccc3s2)CC1	-7	-128	8
CC(C)CN1C[C@H]2CCN(Cc3ccccc3)CC[C@H]2S1(=O)=O	1	-25	0
C#CCNC(=O)CC[C@H]1CNC(=O)[C@@H]2[C@@H](CCN2CC2CC2)N1C	-18	6	-12
Cc1ccc(Cn2nnc3c(=O)[nH]c(C4CCN(C(=O)c5ccccc5)CC4)nc32)cc1	10	14	43*
O=C(Cn1c(=O)n(Cc2ccc3c(c2)OCO3)c(=O)c2ncccc21)NCc1ccco1	49*	13	-11
COc1ccc(-c2nn3c(N4CCN(c5ccccn5)CC4)cc(C)nc3c2C)cc1	84*	3	.
Cn1cc(-c2cnc(-c3ccccc3)nc2)cc1C(=O)NCCc1cccnc1	-25	-1	-9
O=C(c1cc(C2CC2)on1)N1CCCC1c1ccccc1Cl (configuration not stated)	-2	0	-2
CC(C)CCn1c(=O)c2ccccc2n2c(CCC(=O)NCCN3CCCC3)nnc12	-13	-12	-55
COC(=O)Cc1sc(-c2ccccn2)nc1-c1ccccc1	-7	3	12
COc1ccc(CC(=O)NC2CCN(c3ccc(C)cc3)C2=O)cc1 (configuration not stated)	38*	-3	17
SMILES	USP17 inh	USP8 inh	USP30 block
CSc1ncn(-c2nc(N(C)C)nc(N3CCCCCC3)n2)n1	5	5	18
COc1nc(OC)nc(N2CCC(NC(=O)C(Cc3cccc(C)c3)NC(C)=O)CC2)n1 (configuration not stated)	-1	-5	-7
CCOC(=O)Cn1c(-c2ccc(Cl)cc2)ccc(C#N)c1=O	14	31*	30*
Cc1ccc(-c2nn3c(N4CCCC4)cc(C)nc3c2C)cc1	22	-2	-3
CC(NC(=O)c1ccc(Oc2ccccc2)cc1)c1ccc(Cl)c(Cl)c1 (configuration not stated)	0	5	13
Cc1cccc(-c2c(NC(=O)c3ccc(Cl)cc3Cl)n(C)c3ccccc3c2=O)c1	14	8	12
O=C(Nc1ccc(F)cc1)c1cc2ccccc2[nH]c1=O	21	12	.
Cc1cn(C)c(C2CCCN(C(=O)Cn3cnc4ccccc43)C2)n1 (configuration not stated)	-1	9	-3
COc1ccc(NS(=O)(=O)c2cccc(NC(=O)CCOc3ccccc3OC)c2)cc1	-3	7	.
Cc1cc(Nc2cnccn2)nc(C2CCCN(CC(N)=O)C2)n1 (configuration not stated)	7	-3	22
COc1cc(CN(C(=O)c2oc3cc(C)ccc3c2C)c2ccccn2)cc(OC)c1OC	17	32*	-10
O=C(NCc1ccccc1)C1CCN(C2=NS(=O)(=O)c3ccccc32)CC1	14	4	.
Cc1ccc2[nH]cc(S(=O)(=O)c3cc(F)cc(F)c3)c(=O)c2c1	12	98*	8
CCC(C)c1ccc(NC(=O)COc2nc3ccccc3nc2C)cc1 (configuration not stated)	47*	-5	-4
COc1ccc2nc(N(Cc3ccncc3)C(=O)c3ccccc3)sc2c1	3	4	-5
O=C(Nc1ccc(Cl)cc1)c1cccc(OCc2ccccc2)c1	0	-1	-4
O=C(NCC1(O)CCOc2ccccc21)c1ccccc1Cl (configuration not stated)	3	-12	8
CN(C)c1ccc(-c2noc(C(=O)NC3CC(C)(C)NC(C)(C)C3)n2)cc1	5	15	26
CCCCCCCCCCCCCCCc1cc(O)cc(O)c1	30*	5	2
Cc1ccc(NC(=O)c2ccc3nncn3c2)c(C)c1	.	-5	-4
C[C@H]1O[C@H](O[C@H]2CC[C@H](n3ccc(NC(=O)c4ccc(NC(=O)[C@@](C)(N)CO)cc4)nc3=O)O[C@@H]2C)[C@H](O)[C@@H](O)[C@@H]1N(C)C	-14	2	-2
Cc1cccc(NC(=O)c2ccc3noc(-c4ccc(F)cc4)c3c2)c1	-17	-8	-41
Cc1ncc(-c2cncc(CC3CCCN(C(=O)c4ccncc4)C3)n2)n1C (configuration not stated)	11	15	3
Cc1nc(-c2noc3ccc(C(=O)NCCc4cccnc4)cc23)co1	-3	0	3
OC(/C=C/c1c[nH]c2ccccc12)C(F)(F)F (configuration not stated)	-12	10	-63
SMILES	USP17 inh	USP8 inh	USP30 block
CC(OC(=O)c1ccc2c(=O)n3c(nc2c1)CCCCC3)C(=O)Nc1ccc(Oc2ccccc2)cc1 (configuration not stated)	6	14	-109
NC(=O)C1=C[C@H]2C3C=C[C@@]2(O)C(=O)OC3O1	1	5	0
COc1ccccc1NS(=O)(=O)c1cc(NC(=O)c2cccc(-c3ccc(O)cc3)c2)ccc1C	35*	0	30*
CC1=CC=CN2C(=O)C(Cc3ccc(C)cc3)(NC(=O)c3ccccc3)N=C12 (configuration not stated)	12	21	10
COc1ccc(C(NC(=O)c2nc3n(n2)-c2ccccc2S(=O)(=O)N3)C(C)C)cc1 (configuration not stated)	33*	9	14
Cc1ccc(-c2nc(NC(=O)Nc3ccc(C(F)(F)F)cc3)sc2C)cc1Cl	33*	7	5
